The campaign covered roughly 290,000 compounds. About 370 (0.13%) were called active. The entries come from a sample that favours actives as a whole. Measured potencies and affinities stand elsewhere. Unmarked numbers belong to inactive results.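 How the source made its calls: active means spots per cell inhibited over 60%, with over 100 cells counted and total cytoplasm intensity under 500,000; inconclusive means wells with under 100 cells, flagged as likely toxic; inactive means the rest.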

The target in the experiment is G-protein coupled receptor 55 (Homo sapiens) (UniProt Q9Y2T6). The experiment in a line: inhibition of LPI-stimulated GPR55 beta-arrestin translocation – imaging, U2OS, beta-arrestin-GFP, LPI agonist, primary screen (AID 2013).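 Further: U2OS cells stably carrying GPR55 and arrestin-GFP stimulated by 5 µM LPI near EC80; imaged beta-arrestin-GFP aggregate spots per cell after agonist stimulation; plate controls were LPI-stimulated DMSO wells for no effect and DMSO wells without LPI for full effect.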 The note with it: LPI antagonism, at 10 µM, active compounds read high.
Sequence of G-protein coupled receptor 55 (Homo sapiens) (Q9Y2T6 whole entry, looked up): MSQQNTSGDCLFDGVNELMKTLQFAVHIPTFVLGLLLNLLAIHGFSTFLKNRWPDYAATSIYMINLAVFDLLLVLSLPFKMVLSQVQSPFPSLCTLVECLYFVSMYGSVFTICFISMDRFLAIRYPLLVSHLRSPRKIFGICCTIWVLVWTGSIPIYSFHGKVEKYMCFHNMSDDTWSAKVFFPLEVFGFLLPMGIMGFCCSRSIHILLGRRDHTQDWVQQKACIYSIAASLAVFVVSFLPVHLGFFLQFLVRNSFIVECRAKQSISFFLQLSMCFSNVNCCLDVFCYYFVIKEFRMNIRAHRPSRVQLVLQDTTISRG
On to `CCc1nc(NC(=O)Cc2csc(C)n2)sc1C(=O)OC`, for which the inhibition was 14.5%. As for `COCCn1c(SCC(=O)NC2CCCC2)nnc1-c1ccncc1`, the inhibition is 1.6%. In the case of `Clc1nc(CN2CCCCC2)nc2sc3c(c12)CCCC3`, the inhibition is 61.4% (active).

As to `O=C(Nc1ccc(F)cc1F)c1cc(-c2ccco2)nc2ccccc12`, the inhibition is 7.3%. The value for `N#CC(c1ccccn1)c1ncc(C(F)(F)F)cc1Cl` (stereo not drawn) was 3.6%.

For `COc1ccc(Br)cc1S(=O)(=O)n1ccnc1`, the inhibition is 3.5%.

With `Cc1cccc(C)c1NC(=O)Cn1c(=O)c2cccn2c2ccccc21`, the inhibition is 3.5%.

Regarding `CN(/C(=N/S(=O)(=O)c1ccccc1)c1ccccc1)S(=O)(=O)c1ccccc1`, the inhibition was 5.7%. In the case of `Cc1cc(SCC(=O)N/N=C/c2ccc(O)cc2O)nc2ccccc12`, the inhibition is 13.8%. The value for `Cc1ccc(OCc2ccc(C#N)cc2)c(C(=O)c2cc(C#N)c(=O)n(C3CC3)c2)c1` was -4.5%. `O=Cc1cn(CC(=O)N2CCOCC2)c2ccccc12`: the inhibition was 6.5%. As for `c1ccc(-c2ccccc2-c2nc(-c3ccncc3)no2)cc1`, the inhibition is 41.2%. The value for `Cc1ccc(-c2nc(NCc3ccco3)c3ccccc3n2)cc1` was 7.7%. On to `Cc1cc2c(cc1S(=O)(=O)Nc1ccc(F)cc1)n(C)c(=O)c(=O)n2C`, for which the inhibition is 9.6%. The value for `CC(=O)Nc1ccccc1Oc1ccccc1` was -4.1%. Regarding `CCc1nc(C)cn1S(=O)(=O)c1ccc([N+](=O)[O-])cc1`, the inhibition was 0.5%.

With `Cc1cc(C)cc(NC2=C(N)C(=O)c3ccccc3C2=O)c1`, the inhibition was 6.8%.

For `COc1cccc(/C=N/NC(=O)c2cc(C34CC5CC(CC(C5)C3)C4)[nH]n2)c1`, the inhibition was 14.9%. As for `COc1ccc(N2C(=O)CCC2=O)c(OC)c1`, the inhibition is 1.4%. Turning to `O=C(c1csc2ccccc12)n1cccn1`, the inhibition is -12.1%. On to `CCOC(=O)c1c(CN(C)C)n(-c2ccccc2)c2cc(Br)c(O)cc12`, for which the inhibition was 3.4%.

`CCOc1ccc2oc(C(=O)NCC(C)(C)CN(C)C)c(C)c2c1`: the inhibition is 13%.

`O=C(O)CN=C(NS(=O)(=O)c1ccccc1)c1ccccc1`: the inhibition was 3.6%.

Regarding `COc1ccc(C(CCNC(C)c2ccccc2)c2ccc(F)cc2)cc1` (stereo not drawn), the inhibition is 29.1%.

Take `CC(NC(=O)Cn1nc(C(=O)O)c2ccccc2c1=O)C12CC3CC(CC(C3)C1)C2` (stereo not drawn): the inhibition was -2.7%. Regarding `N#C/C(=C/c1ccc(N2CCOCC2)o1)C(=O)Nc1ccccc1`, the inhibition was 0.6%. For `Cc1cc(/C=C2\SC(N)=NC2=O)c(C)n1-c1ccccc1` the value was -9.3%. For `COc1ccc(-n2ncc3c(=O)n(CC(=O)Nc4ccc5c(c4)OCCO5)cnc32)cc1` the value was 0.6%; for `COc1ccc(C(=O)N[C@H](C(=O)NCC2CCCCC2)C(C)C)cc1`, 6.5%. Regarding `Cc1cc(=O)c(C(=O)O)nn1-c1ccccc1C(F)(F)F`, the inhibition was -0.4%. `CCOC(=O)c1cnc(SC)nc1Oc1cccc(NC(=O)c2cccc(Cl)c2Cl)c1`: the inhibition was 9.1%.

With `S=c1[nH]nc(CSCc2ccccc2Cl)n1-c1ccccc1`, the inhibition was 1%. Turning to `Cc1ccnc2c(N3C(=O)C4C5c6ccccc6C(c6ccccc65)C4C3=O)cccc12` (stereo not drawn), the inhibition was 13.1%. For the molecule `CCOC(=O)Cc1c(Cl)c2ccccc2[nH]c1=O`, the inhibition is -1.4%. In the case of `CCCSc1ccc(-c2nn(-c3ccccc3)cc2/C=C(/C#N)C(=O)NCCCOC)cc1`, the inhibition is -5.1%. In the case of `CC(=O)Nc1ccc(NC(=O)c2ccc(C)c(S(=O)(=O)Nc3cccc(C)c3)c2)cc1`, the inhibition was -3.1%. For the molecule `C=CCn1c(SCC(=O)NC(=O)c2cccn2C)nc2ccccc2c1=O`, the inhibition was 4.4%.

Turning to `O=C1NCCN(Cc2ccoc2)C1CC(=O)N(CCO)Cc1ccccc1` (stereo not drawn), the inhibition is 1.1%.

`C/C(=C\c1ccccc1)C(=O)NCCCn1ccnc1`: the inhibition was 9.4%. In the case of `Cc1[nH]c2ccccc2c1C(=O)C(=O)N1CCN(C)CC1`, the inhibition is 8.2%. As for `O=C1C(=O)c2ccc(-c3ccccc3)cc2-c2ccccc21`, the inhibition is -5.5%. In the case of `CCOC(=O)c1sc(NC(=O)CSc2ncn(-c3ccccc3)n2)nc1C`, the inhibition is 14.4%. As to `CCc1ccccc1NS(=O)(=O)c1c(C(=O)N2CCCCCC2)c(C)n(C)c1C`, the inhibition is 3.1%. For `O=S(=O)(c1ccc(F)cc1)N1CCCc2ccccc21` the value was 93.9% (active); for `Cc1ccc(C(c2nnnn2C2CCCCC2)N2CCc3ccccc32)cc1` (stereo not drawn), 4.6%. With `COc1cc2ncc(C(=O)c3ccccc3)c(N3CCN(Cc4ccccc4)CC3)c2cc1OC`, the inhibition is 3.4%.

For the molecule `C=CCN1C=CC(=CC=C(C#N)C#N)C=C1`, the inhibition was 67.9% (active). With `COc1ccc(-c2csc(Nc3ccc(S(N)(=O)=O)cc3)n2)cc1`, the inhibition was 4.6%. Take `Cc1[nH]c2ccccc2c1C(=O)CSc1nc2ccccc2c(=O)n1CCCN1CCOCC1`: the inhibition was -7.3%. `c1ccc(Nc2nc(NCc3ccco3)c3ccccc3n2)cc1`: the inhibition was 73.7% (active). Regarding `Cc1cc(C)nc(NNC(=O)NC2CCCCC2)n1`, the inhibition was -10.6%. The value for `COc1ccc(C(CCNCc2ccc(N(C)C)cc2)c2ccccc2)cc1` (stereo not drawn) was 33.8%. The value for `Nn1c(COc2cccc(Cl)c2)nc2ccccc2c1=O` was -10.2%; that for `CC(C)c1ccc(CN2C(=O)NC3(CCCCCC3)C2=O)cc1` was 4.2%; that for `CCOC(=O)C(C)(C)N(Cc1cccc(C)c1)S(=O)(=O)c1cccc([N+](=O)[O-])c1` was 9.3%. As to `Cc1cc(C)c(C2C(C#N)=C(N)Oc3n[nH]c(C)c32)cc1CN1CCCC1` (stereo not drawn), the inhibition is 7.5%. With `Cn1c(CSCc2ccccc2Cl)n[nH]c1=S`, the inhibition is -17.8%. Take `COc1ccccc1OC(=O)Nc1ccc(Cl)cc1`: the inhibition is 0.1%. The value for `CC(C)(C)c1ccc(CN2C3=NCCCN3c3ccccc32)cc1` was 29.1%; that for `COc1ccc(C)cc1Nc1n[n+](-c2ccccc2)c(-c2ccc(SC)cc2)s1` was 4.4%. Take `COc1ccc(-c2nc(-c3cccc(C)c3)nc(Cl)c2C#N)cc1`: the inhibition was 5.9%. Consider `O=C(NC(=S)Nc1ccc(Cl)c(C(=O)O)c1)c1cccc(COc2ccccc2)c1`, for which the inhibition is 3.5%. With `COc1ccc(C(=O)NC(=S)Nc2ccccc2N2CCOCC2)cc1Br`, the inhibition was 0.4%.

As for `Cc1ccc(/C=C2/NC(=O)N(Cc3ccccc3F)C2=O)o1`, the inhibition is -7.6%. As to `COC(=O)c1ccccc1NC(=S)NC(=O)c1ccc2c(c1)OCO2`, the inhibition is 7.9%. In the case of `N=C1S/C(=C\c2ccccc2F)C(=O)N1c1ccc(F)cc1`, the inhibition is 7.1%. With `CCOc1ccc(NCc2cc3c(C(C)(C)C)nn(-c4ccccc4)c3[nH]c2=O)cc1`, the inhibition is 19.3%. On to `O=[N+]([O-])c1ncn(C23CC4CC(CC(C4)C2)C3)n1`, for which the inhibition was -8.9%.

For the molecule `Cc1cccc(N(CC(O)CON=C2c3ccccc3-c3ccccc32)S(C)(=O)=O)c1` (stereo not drawn), the inhibition was 30.8%. In the case of `c1ccc2c(c1)OCC(c1csc3ncnc(N4CCCC4)c13)O2` (stereo not drawn), the inhibition is 26.4%. For `c1ccc2c(c1)OCC(c1csc3ncnc(N4CCOCC4)c13)O2` (stereo not drawn) the value was 18.5%; for `N=c1c2c(-c3ccccc3)c(-c3ccccc3)n(Cc3ccco3)c2ncn1Cc1ccco1`, 29.6%.

Take `Cc1ccc(-c2cc(C(=O)Nc3ccc(S(=O)(=O)Nc4cc(C)on4)cc3)c3ccccc3n2)c(C)c1`: the inhibition is 32.5%.

Consider `CCc1nnc(NS(=O)(=O)c2ccc(NC(=O)Nc3ccc(OC)cc3)cc2)s1`, for which the inhibition was -0.7%.

Turning to `COc1ccc(C2c3c(oc4ccc(C)cc4c3=O)C(=O)N2c2cc(C)ccn2)cc1OC` (stereo not drawn), the inhibition is 86.9% (active). For the molecule `N=c1c2c(ncn1CCN1CCOCC1)Oc1cc(O)ccc1C2c1ccccc1` (stereo not drawn), the inhibition is 16.4%.

With `NS(=O)(=O)c1ccc(Oc2ccc(S(N)(=O)=O)cc2)cc1`, the inhibition is -4.4%. `CC(C)(C)c1ccc(CN(Cc2ccco2)Cc2nnnn2C2CCCC2)cc1`: the inhibition is 19.2%. `c1ccc(C(c2ccccn2)c2ccccn2)cc1`: the inhibition was 1.1%.

With `N/C(Cc1cccs1)=N\OC(=O)COc1ccc(Cl)cc1Cl`, the inhibition was -3.5%.

For `CCc1cc2c(=O)c(-c3ccc4c(c3)OCCO4)coc2cc1OS(C)(=O)=O`, the inhibition is 8%. For `CN(CC(=O)Nc1cccc(F)c1)CC(=O)Nc1ccccc1Oc1ccccc1` the value was 2.5%; for `CCc1ccc(CCC(=O)Nc2nccs2)o1`, 2.3%. Take `OC(COc1cccc2ccccc12)CN1CCCC1` (stereo not drawn): the inhibition is -4.7%. The value for `CCCc1nc2c(=O)n(C)c(=O)nc-2n(C)n1` was -5.2%. In the case of `CN(C(=O)C1CCC1C(=O)O)c1nc(-c2ccc(Cl)s2)cs1` (stereo not drawn), the inhibition is 11.8%. `OC(CN1CCN(Cc2ccccc2)CC1)Cn1c2ccccc2c2ccccc21` (stereo not drawn): the inhibition is 36.2%. `COc1ccc(NC(=S)N(CCCN2CCOCC2)Cc2ccccn2)cc1`: the inhibition was -18.2%. For `CC(NC(=O)CN1CCCC1)C12CC3CC(CC(C3)C1)C2` (stereo not drawn) the value was -3.7%; for `C#CCOCCOCCOCCNc1nc(N2CCN(C(=O)[C@H](CCC(=O)O)n3cc(C(N)CC(C)C)nn3)CC2)nc(N2CCN(C(=O)[C@H](Cc3ccc(O)cc3)n3cc(C(N)[C@H](C)CC)nn3)CC2)n1` (stereo partly drawn), 13%; for `N=c1n(CC(=O)c2ccc([N+](=O)[O-])cc2)c2ccccc2n1Cc1ccccc1Cl`, 8.7%. With `CCOC(=O)c1c(-c2ccccc2)oc2ccc(O)cc12`, the inhibition was -6%. Turning to `COc1cc(NC(=O)CN2C(=O)CN(C)C2=O)c(C)cc1[N+](=O)[O-]`, the inhibition was 10.3%.

As a reminder, the inhibition is the relative decrease from the control value, in per cent.

The values are drawn from PubChem BioAssay AID2013 (Sanford-Burnham Center for Chemical Genomics, 2009).
